From PubChem BioAssay (NCI) come the findings set out here.

Some test systems named below: NCI-H23 lung; NCI-H226 lung; NCI-H322M lung; HOP-62 NSCLC; NCI-H460 lung; HOP-92 NSCLC; NCI-H522 lung; A549/ATCC NSCLC; 786-0 renal; COLO 205 colon.
Common to all, as to assay: NCI-60 one-dose screen, 48 h (100 = growth as untreated, 0 = no growth, -100 = all killed)
Settings in all cases: 10 µM unless noted

About 83,000 compounds went through this panel and 20% of them were active in at least one assay; those are over-represented in the sample as a whole.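 A percent growth of 40 corresponds to 60% growth inhibition; 0 means no net growth; -100 means all cells died. Active threshold: below 10.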 Unmarked numbers belong to inactive results. Active and inactive are the calls of the source.

Turning to `COC(=O)[C@]1(C)CCC[C@]2(C)[C@H]3C[C@H]4C(C(C)C)=C[C@]3(CC[C@H]21)[C@H]1[C@@H]4[C@@H](OCCC#N)CC[C@@H]1OCCC#N`, the growth was 46.3% in the assay on NCI-H23 lung; 46.1% in the assay with NCI-H226 lung; 98.6% in the assay with NCI-H322M lung; 75.3% with HOP-62 NSCLC; 33.3% in the assay on NCI-H460 lung; 26.2% with HOP-92 NSCLC. The growth with NCI-H522 lung was 28.4%; with A549/ATCC NSCLC it was 37.4%; in the assay on 786-0 renal, 37.3%; with COLO 205 colon, 11.9%.

On to `C=C(C)[C@@H]1CC[C@]2(C(=O)O)CC[C@]3(C)[C@H](CC[C@@H]4[C@@]5(C)C[C@@H](Cc6cn(CCO[C@@H]7O[C@H](COC(C)=O)[C@H](OC(C)=O)[C@H](OC(C)=O)[C@H]7OC(C)=O)nn6)[C@H](O)C(C)(C)[C@@H]5CC[C@]43C)[C@@H]12`, for which the growth in the assay on NCI-H23 lung was 60.5%; with NCI-H226 lung, 81.9%; in the assay with NCI-H322M lung, 82.7%; with HOP-62 NSCLC it was 80.7%; in the assay on NCI-H460 lung it was 62%; in the assay with HOP-92 NSCLC it was -3.81% (active). Besides, the growth was 64.1% in the assay with NCI-H522 lung, 61.8% in the assay on A549/ATCC NSCLC, 78.9% with 786-0 renal and 96.5% with COLO 205 colon.

As for `N#Cc1c(-c2cccs2)cc(-c2cccnc2)[nH]c1=O`, the growth was 102% in the assay with NCI-H23 lung; 98.5% in the assay with NCI-H226 lung; 96.8% in the assay on NCI-H322M lung; 90.3% in the assay with HOP-62 NSCLC; 110% with NCI-H460 lung; 104% in the assay with HOP-92 NSCLC. The growth is 98.7% in the assay with NCI-H522 lung, 97.8% in the assay with A549/ATCC NSCLC, 103% in the assay with 786-0 renal and 97.2% with COLO 205 colon.

Regarding `O=C1CNC(c2ccccc2)C(c2ccccc2)N1` (stereo not given), the growth in the assay on NCI-H23 lung is 85.2%; with NCI-H226 lung it was 99.4%; in the assay with NCI-H322M lung, 103%; in the assay on HOP-62 NSCLC, 121%; in the assay with NCI-H460 lung, 103%; in the assay on HOP-92 NSCLC, 86.3%. Besides, the growth in the assay with NCI-H522 lung was 88.6%; in the assay on A549/ATCC NSCLC, 93.5%; in the assay on 786-0 renal it was 92.4%; in the assay on COLO 205 colon it was 115%.

In the case of `CC[C@@H](C(=O)[C@@H](C)[C@@H](O)[C@H](C)[C@@H]1O[C@@H]([C@@H](CC)C(=O)NCCc2ccc(F)cc2)CC[C@@H]1C)C1O[C@]2(C=CC(=O)[C@]3(CC[C@@](C)([C@H]4CC[C@](O)(CC)[C@H](C)O4)O3)O2)[C@H](C)C[C@@H]1C` (stereo not given in full), the growth with NCI-H23 lung was 24.8%; in the assay on NCI-H226 lung it was 24.2%; in the assay with NCI-H322M lung it was 76.7%; in the assay with HOP-62 NSCLC, 36%; in the assay with NCI-H460 lung, 35%; with HOP-92 NSCLC it was -0.474% (active). Besides, the growth in the assay with NCI-H522 lung is 33.3%; in the assay with A549/ATCC NSCLC it was 20.3%; in the assay on 786-0 renal, 50.3%; with COLO 205 colon, 29.5%.

For `CN(C)CCCn1c2c(c3ncccc3c1=O)C(=O)c1ccccc1-2`, the growth is 54.8% with NCI-H23 lung; 54.1% with NCI-H226 lung; 44.1% with NCI-H322M lung; 51.9% in the assay with HOP-62 NSCLC; 11.6% in the assay on NCI-H460 lung; 70.9% with HOP-92 NSCLC. The growth in the assay with NCI-H522 lung is 34.4%; in the assay on A549/ATCC NSCLC, 42%; in the assay on 786-0 renal it was 52.2%; in the assay on COLO 205 colon, 20.4%.

Turning to `CCN(CC)CCOc1ccc(-c2c(-c3ccccc3)c(=O)oc3ccccc23)cc1`, the growth in the assay with NCI-H23 lung was 94.8%; in the assay on NCI-H226 lung it was 82.7%; in the assay with NCI-H322M lung, 110%; in the assay on HOP-62 NSCLC, 95.5%; with NCI-H460 lung, 95.8%; with HOP-92 NSCLC, 84.3%. In addition, the growth with NCI-H522 lung was 71.6%; with A549/ATCC NSCLC, 92%; in the assay with 786-0 renal, 85%; with COLO 205 colon, 81.2%.

For `CCNC(=O)c1[nH]cc(-c2ccccc2)c1-c1cc(OC)c2c(c1OC)OCO2`, the growth in the assay on NCI-H23 lung is 93.8%; in the assay on NCI-H226 lung, 86.9%; in the assay on NCI-H322M lung, 93.7%; in the assay with HOP-62 NSCLC it was 91.8%; in the assay with NCI-H460 lung it was 108%; with HOP-92 NSCLC it was 83.9%. The growth in the assay with NCI-H522 lung was 93.4%; with A549/ATCC NSCLC, 96%; in the assay with 786-0 renal, 101%; with COLO 205 colon it was 111%.

Turning to `Cc1cc2c(O)c(-c3cccc(Cl)c3)c3sc(=O)oc3c2cc1C`, the growth in the assay on NCI-H23 lung is 12%; in the assay on NCI-H226 lung it was 42.9%; in the assay with NCI-H322M lung, 59.8%; with HOP-62 NSCLC, 76.7%; in the assay on NCI-H460 lung, 24.9%; with HOP-92 NSCLC it was -31.3% (active). Moreover, the growth in the assay on NCI-H522 lung was 12.7%; in the assay with A549/ATCC NSCLC it was 69.1%; with 786-0 renal, 78.8%; with COLO 205 colon, 115%.

In the case of `Cc1ccc(Cc2cnc(NC(=O)c3cc(Br)cs3)s2)cc1`, the growth with NCI-H23 lung was 73.1%; in the assay on NCI-H226 lung, 73.1%; with NCI-H322M lung, 79.7%; in the assay on HOP-62 NSCLC, 50.8%; in the assay with NCI-H460 lung it was 46.7%; in the assay with HOP-92 NSCLC, 59.1%. For the same compound, the growth in the assay with NCI-H522 lung was 34.3%; with A549/ATCC NSCLC, 51%; in the assay on 786-0 renal, 67.8%; with COLO 205 colon, 80%.

As for `COc1ccc(C(=O)Nc2ncc(Cc3ccc(F)cc3)s2)cc1`, the growth is 30.7% with NCI-H23 lung; 40.9% in the assay on NCI-H226 lung; 34.6% in the assay on NCI-H322M lung; 28.7% with HOP-62 NSCLC; 6.59% (active) in the assay with NCI-H460 lung; 51.5% with HOP-92 NSCLC. Also, the growth was -5.3% (active) in the assay on NCI-H522 lung, 23.3% with A549/ATCC NSCLC, 27.8% in the assay with 786-0 renal and -16.2% (active) in the assay with COLO 205 colon.

Turning to `COc1cccc(/C=C/C(=O)c2cc3c(N)c(C(=O)Nc4ccccc4)sc3nc2C)c1`, the growth in the assay on NCI-H23 lung is 49.6%; with NCI-H226 lung, 55.3%; in the assay with NCI-H322M lung it was 67.9%; with HOP-62 NSCLC, 13.6%; with NCI-H460 lung, -22.5% (active); in the assay with HOP-92 NSCLC, 64.4%. The growth in the assay on NCI-H522 lung was 7.06% (active); with A549/ATCC NSCLC, 34.3%; in the assay on 786-0 renal it was -38.2% (active); in the assay with COLO 205 colon, 67.6%.
